Experimental data reported in PubChem BioAssay (NCI).
This is part of a sample that, as a whole, favours compounds with a hit. Of some 79,000 tested, about 15% had one in any assay. Values without a mark were called inactive. Calls of active or inactive are those of the source. Rule as the data show it: active = growth inhibition above about 70%; inactive = the rest.

Assays:
[1] = NCI Yeast Anticancer Drug Screen. Data for the rad50 strain (AID 155);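 also: 0% = growth of vehicle-only cultures of the same strain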; settings: S. cerevisiae rad50 strain growth inhibition, active compounds read high; at 50.0 µM unless noted
How it was run: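 Yeast carrying a defined DNA repair defect were exposed to test compounds, and growth was compared with vehicle-treated controls to give percent inhibition.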

[2] = NCI Yeast Anticancer Drug Screen. Data for the mec2-1 strain (AID 157); settings: S. cerevisiae mec2-1 strain, active compounds read high; at 50.0 µM unless noted
How it was run: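 Readout is yeast growth inhibition, normalised to vehicle-treated controls, in the mec2-1 strain exposed to compound.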

[3] = NCI Yeast Anticancer Drug Screen. Data for the sgs1 mgt1 strain (AID 161);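 also: 0% = growth of cultures given vehicle only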; settings: S. cerevisiae sgs1 mgt1 strain, active compounds read high; at 50.0 µM unless noted
How it was run: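 This yeast growth screen uses a strain with defined DNA-repair lesions; compound-treated growth is compared with vehicle-treated growth.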

[4] = NCI Yeast Anticancer Drug Screen. Data for the cln2 rad14 strain (AID 165);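 also: 0% = growth equal to vehicle treated cultures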; settings: S. cerevisiae cln2 rad14 strain, active compounds read high; at 50.0 µM unless noted
How it was run: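 Relative to vehicle controls, growth inhibition of compound-treated cln2 rad14 yeast was recorded.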

[5] = NCI Yeast Anticancer Drug Screen. Data for the bub3 strain (AID 167); settings: S. cerevisiae bub3 mutant strain, active compounds read high; at 50.0 µM unless noted
How it was run: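 Compounds were applied to a genetically altered yeast strain carrying a cell-cycle control defect. Growth inhibition was scored against vehicle-treated controls.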

[6] = NCI Yeast Anticancer Drug Screen. Data for the mlh1 rad18 strain (AID 175); settings: S. cerevisiae mlh1 rad18 strain growth inhibition, active compounds read high; at 50.0 µM unless noted
How it was run: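 Test agents were incubated with a yeast strain of defined genotype (DNA damage repair defect). Inhibition of growth was derived by comparison with vehicle-exposed cultures.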

Structure (SMILES) | growth inhibition [1] | growth inhibition [2] | growth inhibition [3] | growth inhibition [4] | growth inhibition [5] | growth inhibition [6]
O=C(O)c1ccc(C(=O)NCCCN(CCCCN(CCCNC(=O)c2ccc(C(=O)O)c(O)c2O)C(=O)c2ccc(C(=O)O)c(O)c2O)C(=O)c2ccc(C(=O)O)c(O)c2O)c(O)c1O | 11.2% | 16.1% | 20.3% | -31.3% | 0.35% | 24.9%
O=C1c2ccccc2C(=O)N1CN1C(=O)c2ccccc2S1(=O)=O | 24.1% | 15.6% | 29.4% | 24.2% | 19.4% | 34.9%
CC1=CC(C)(C)[C@H]2O[C@@]3(O)C[C@]4(C)[C@H]5C[C@@](C(C)C)(O[C@H]4c4ccoc4)O[C@H]4[C@]5(C3)O[C@@]1(O)[C@]24O | 5.2% | 0.45% | -11.9% | -14.8% | -13.4% | -3.5%
CN(C)C1=C(Cl)C(=O)C(=O)c2cccnc21 | 32.3% | -2.9% | 21.4% | 5.2% | -16.4% | 38.4%
CC(=O)OCCc1cc2ccccc2oc1=O | -9.05% | 23.9% | -16.8% | 8.6% | 12.2% | 9.25%
Cc1cc2c(C)nn(Cc3ccccc3)c2c(C(N)=O)c1C | 9.85% | -6.65% | -10% | 35.6% | -3.1% | 51.4%
Clc1cccc(Nc2ncnc3nc[nH]c23)c1 | 7.15% | 0.25% | 5.1% | -12.2% | -12.9% | 0.5%
C=C(C)C(=O)Oc1ccccc1/C=C/C(=O)CCCCCC | -8.45% | -14.1% | -20.4% | -9.1% | -11% | 4.4%
Clc1ccccc1/C=N\N=C\c1ccco1 | 8.3% | -14.1% | -9.05% | -40.4% | -11.1% | 14.4%
Cc1ccc(O)c(C=NCCN=Cc2cc(C)ccc2O)c1.[Zn] | -14.4% | 8.6% | 0.05% | -13% | -43.1% | -32.4%
CC(C)C(C(N)=O)(C(=O)O)C(C)C | -4.25% | 4.05% | 4.6% | 5.2% | -5.5% | 6.85%
CC(C)COC(=O)/C=C/c1ccccc1 | 19.8% | 16.6% | 20.6% | 7.3% | 2.9% | 11.6%
CC1=C2CC(C)(C)/C=C\C(=O)/C(C)=C\C3=C[C@H](C)C[C@]3(O2)C1=O | 60.8% | 71.2% (active) | 72.8% (active) | 40.4% | 64.4% | 79.8% (active)
CNc1ccccc1C(=O)NCCCN | -10.3% | -25.6% | 5% | 2.75% | 18.8% | 0.45%
CC(C)(O)C(O)c1ccccc1 (stereo not given) | 10.9% | 7% | 9.1% | 2.3% | 1% | 1.35%
N#CC(C(=O)C(=O)Nc1nccs1)c1ccccc1 (stereo not given) | 5.85% | -0.85% | 4.75% | 41.9% | 17.2% | 16%
Cc1c(N(C)CN(C)c2c(C)n(C)n(-c3ccccc3)c2=O)c(=O)n(-c2ccccc2)n1C | -13.2% | -27.4% | -15.7% | 3.25% | -12.9% | -18%
COc1ccc(-[n+]2nc(S(=O)(=O)O)c(/C=C/c3ccc(N(C)C)cc3)cc2C#N)cc1 | -13.8% | -9.05% | 20.1% | 6.65% | 5.85% | -9.5%
Cc1cc(Cl)ccc1NC(=O)CC/C(CC(=O)C(C)C)=N\NC(=O)C[n+]1ccccc1 | -43.9% | 3.45% | -20.4% | -15.2% | -30.6% | -32.8%
Nc1ccc(C(=O)O)cc1N | 17.5% | 46.6% | 15.4% | 15.3% | 1.45% | 45.5%

Structure (SMILES) | growth inhibition [1] | growth inhibition [2] | growth inhibition [3] | growth inhibition [4] | growth inhibition [5] | growth inhibition [6]
CN(C)c1nc(S(C)(=O)=O)nc2nc(Cl)[nH]c12 | 6.2% | -13.6% | -0.85% | -7.1% | 3.65% | -9.8%
CCOC(=O)CC(=O)CC(=O)OCC | 36% | 2.6% | -6.95% | 6.1% | 23% | 7%
CC1COC(C)(C)P(=O)(c2ccccc2)C1 (stereo not given) | -6.9% | -9% | -11.3% | 16.2% | -7.15% | -27.4%
CC(C)(CO)NCC(C)(C)[N+](=O)[O-] | 8.5% | 2.25% | 14.6% | -9.2% | 6.95% | 6.7%
c1ccc(CNc2nnnc3ccccc23)cc1 | -2.75% | -1.45% | -2.4% | -30.8% | -14.5% | 2.2%
CC(=O)N(C(C)=O)c1c(N)n(C)c(=O)[nH]c1=O | 12.7% | -4.85% | 6.6% | 14.3% | 2.75% | 8.5%
Cn1c2c(c(=O)c3ccccc31)CC(O)C(C)(C)O2 (stereo not given) | -23.6% | -35.7% | -6.4% | 6% | 3.35% | -2.65%
c1ccc(C2c3ccccc3CN2c2ccccc2)cc1 (stereo not given) | 25.4% | 6.2% | 11.4% | 9.4% | 23.1% | 2.35%
CC1(C)SCc2nc3ccccc3n21 | -9.75% | -34.9% | 12.2% | 21.9% | 19.1% | 6.3%
COc1ccc(-c2cccc(C(=O)O)c2C(=O)O)cc1OC | 6.1% | 20.8% | 0.4% | -17.2% | -7.4% | -10.1%
Nc1c(Cl)ccc2c(Cl)ccnc12 | -1.15% | -9.55% | -7.2% | -21.1% | -9.55% | 7.55%
CC1OCC(O)C(C(O)C(=O)CN(Cc2ccccc2)Cc2ccccc2)O1 (stereo not given) | 10.2% | 15.6% | 8.65% | 8.55% | 5.75% | 9.55%
CN(C)c1ccc(C(=O)Cc2ccc3ccccc3n2)cc1 | 98.7% (active) | 99.2% (active) | 99.1% (active) | 98.2% (active) | 98.9% (active) | 98.9% (active)
Cc1ccc(OCCC(=O)O)cc1 | 6.9% | -6.15% | -11.2% | -63.5% | -26.6% | -1.65%
C=C1CC(c2ccccc2)(c2cccs2)OC1=O (stereo not given) | 67.7% | 93.6% (active) | 96.2% (active) | 14.3% | 90.5% (active) | 90.7% (active)
OCC1OC(n2cnc3c(/C=C(/O)c4ccccc4)ncnc32)C(O)C1O (stereo not given) | -32.6% | -27% | 0.35% | -13.5% | -27.1% | 5.35%
CC(O)COC(C)C (stereo not given) | 8.55% | -5.7% | 17.7% | 2.85% | -1.85% | 19.8%
CCOC(=O)C(C)NC(=O)C(C)NC(=O)C(C)NC(=O)C(C)NC(=O)C(C)NC(=O)OCc1ccccc1 (stereo not given) | 87.1% (active) | 85.8% (active) | 7.15% | -0.35% | 15.7% | -46.8%
Cc1[nH]c(=S)[nH]c1C | 4.1% | 9.5% | 12.2% | 10% | 15.7% | 12.6%
Cc1ccc(N(C)S(=O)(=O)c2ccccc2[N+](=O)[O-])cc1 | 19.1% | -17.6% | 28.3% | 12.1% | 14.1% | 19.6%
